Source: PubChem BioAssay (NMMLSC)
ABCB6 inh 2 – human ABCB6 transporter inhibition; K562-ABCB6 porphyrin accumulation, flow cytometry, 1 h; stronger effect = lower value; fluorescence ratio to DMSO, % at 10 µM; hit rate 0.19% among 360,000; AID 602162;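 active = fluorescence ratio to DMSO below 75%, the collection mean minus 3 SD; inconclusive = too few cells collected in the well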;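 also: signal is porphyrin accumulated inside mitochondria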
Target sequence (Q9NP58 whole entry, looked up): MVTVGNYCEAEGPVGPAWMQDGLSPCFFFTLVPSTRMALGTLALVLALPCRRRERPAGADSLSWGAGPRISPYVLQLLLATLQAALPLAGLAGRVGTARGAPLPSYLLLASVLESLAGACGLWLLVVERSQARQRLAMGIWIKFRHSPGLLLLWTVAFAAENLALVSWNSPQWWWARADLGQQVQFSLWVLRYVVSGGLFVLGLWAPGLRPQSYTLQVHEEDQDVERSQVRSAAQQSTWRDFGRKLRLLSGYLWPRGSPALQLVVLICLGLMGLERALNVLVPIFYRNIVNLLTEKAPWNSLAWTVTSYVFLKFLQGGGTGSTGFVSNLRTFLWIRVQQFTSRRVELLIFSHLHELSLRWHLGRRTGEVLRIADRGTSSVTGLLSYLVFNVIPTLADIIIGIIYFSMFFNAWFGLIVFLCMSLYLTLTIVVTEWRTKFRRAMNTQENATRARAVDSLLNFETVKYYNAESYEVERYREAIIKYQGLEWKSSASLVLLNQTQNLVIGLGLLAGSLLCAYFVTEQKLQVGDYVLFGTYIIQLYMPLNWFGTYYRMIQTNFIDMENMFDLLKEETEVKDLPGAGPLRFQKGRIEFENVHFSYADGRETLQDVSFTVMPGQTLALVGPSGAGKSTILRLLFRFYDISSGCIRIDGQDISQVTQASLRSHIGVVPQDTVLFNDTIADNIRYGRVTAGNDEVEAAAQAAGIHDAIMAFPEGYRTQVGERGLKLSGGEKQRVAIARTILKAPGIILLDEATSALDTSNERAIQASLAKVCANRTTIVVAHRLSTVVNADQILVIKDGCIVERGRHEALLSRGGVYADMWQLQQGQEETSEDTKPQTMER
Myeloid diff 2 – myeloid differentiation induction; ER-HoxA9 myeloid progenitors, lysozyme-GFP differentiation, flow cytometry; calls only at 10 µM; hit rate 1% among 360,000; AID 624256;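 active = normalized GFP-positive differentiation at or above the plate's own cutoff, the solvent-only control mean plus 3 SD; inconclusive = no clear call, values can overlap the other calls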;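 also: cells exposed to compound for four days before flow analysis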
Exocytosis inh – lytic granule exocytosis inhibition; inhibition, % at 10 µM; TALL-104 LAMP-1 surface exposure, flow cytometry; cells stimulated with thapsigargin and PMA; hit rate 0.66% among 360,000; AID 651702;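 active = inhibition above about 55%, limit read from the data; inconclusive = no clear call, values can overlap the other calls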
Numbers stand for hits; 0 = inactive; ? = inconclusive; - = not tested or not shown; + = active, no number. In the library only some 1.8% were active in any assay of this set; here they are far more common.

SMILES	ABCB6 inh 2	Myeloid diff 2	Exocytosis inh
O=C(Nc1ccc2c(c1)OCCO2)C1c2ccccc2OCC(=O)N1Cc1ccccc1 (centres undefined)	0	0	0
CC[C@H](C)[C@H]1O[C@]2(CC[C@@H]1C)C[C@@H]1C[C@@H](CC=C(C)[C@@H](O[C@H]3C[C@H](OC)[C@@H](O[C@H]4C[C@H](OC)[C@@H](O)[C@H](C)O4)[C@H](C)O3)[C@@H](C)C=CC=C3CO[C@@H]4[C@H](O)C(C)=C[C@@H](C(=O)O1)[C@]34O)O2	0	0	0
CCOCc1c(C(=O)NCC(c2ccco2)N2CCCC2)oc2ccccc12 (centres undefined)	0	0	0
COc1ccc(C(N)c2csc(Nc3nncc4ccccc34)n2)cc1 (centres undefined)	0	+	0
Cc1ccc(C)c(CC(=O)N2CCCC(c3cc(C(=O)Nc4ccccc4Cl)no3)C2)c1 (centres undefined)	0	0	0
COc1ccc(C(=O)/C=C/c2ccccc2)c(OC)c1	0	0	0
O=S(=O)(c1ccccc1)c1cnc(-c2cccnc2)nc1-c1ccccc1	0	0	0
CN(C)CCCN(C(=O)c1ccc(S(=O)(=O)N(C)C)cc1)c1nc2cc3c(cc2s1)OCO3	0	0	0
CC(OC(=O)c1ccc(NC(=O)CC#N)cc1)C(=O)Nc1ccc2c(c1)OCCO2 (centres undefined)	0	0	0
CC1=NNC(=O)C1CCC(=O)N/N=C/C(Br)=C/c1ccccc1 (centres undefined)	0	?	0
Cc1cc(C)c(C)c(N=Nc2nc3ccccc3n2C)c1C	0	0	0
C[C@H]1COc2cccc(N3CCSCC3)c2S(=O)(=O)N1	0	0	0
COc1cc(C(=O)OCCc2cc3ccccc3c(=O)o2)cc(OC)c1OC	0	?	0
CC(C)COC(=O)N1CCCC(c2cc(C(=O)Nc3ccccc3Cl)no2)C1 (centres undefined)	0	0	0
CN(C)CCNC(=O)C(c1ccccc1)c1ccccc1	0	0	0
CCN(c1ccccc1)S(=O)(=O)c1ccc(NC(=O)c2nc(S(C)(=O)=O)ncc2Cl)cc1	37	?	0
Cc1ccc(C)c(OCc2ccc(C(=O)NN)o2)c1	0	+	0
O=C(c1ccc(F)c(F)c1)N1CCC2(CC1)NCCc1[nH]cnc12	0	0	0
CC(=O)NC(C)(c1ccccc1)c1nc(-c2csc3ccccc23)cs1 (centres undefined)	0	0	0
N#CC1=C(N)SC(N)=C(C#N)C1CCc1ccccc1	0	+	0
CC(CN1CCN(Cc2ccccc2)CC1)c1ccccc1 (centres undefined)	0	0	61.1
COc1ccc(CC(=O)Nc2cccc(S(=O)(=O)N3CCCCCC3)c2)cc1OC	0	+	0
CN(CC(=O)Nc1ccc(Cl)c(C(F)(F)F)c1)C(=O)c1ccccc1SCC(=O)N1CCCC1	0	0	0
Cc1ccc(S(=O)(=O)N(C)C)cc1NC(=O)COC(=O)c1ccc2c(=O)n3c(nc2c1)CCC3	0	0	0
COc1ccc(N2CCN(C3CCCN(Cc4ccc(F)cc4Cl)C3)CC2)cc1 (centres undefined)	0	+	0
SMILES	ABCB6 inh 2	Myeloid diff 2	Exocytosis inh
c1cncc(-c2nc(-c3cccs3)cs2)c1	0	+	0
CCCCOCCCn1c(-c2ccco2)nc2nc3ccccc3nc21	0	+	0
O=C(NCc1ccc(F)cc1)c1cccc2c1C(=O)c1ccc(N3CCC(Cc4ccccc4)CC3)cc1S2(=O)=O	0	+	0
COC1=CC(=Cc2c(N)n3nc(CC(=O)N4CCCCC4)sc3nc2=O)C=C(OC)C1=O	0	+	0
O=C(O)c1ccc(Cl)c(S(=O)(=O)N(Cc2ccccc2)c2ccc(F)cc2)c1	0	0	0
O=C(CCCSc1nc2ccccc2[nH]1)NCc1ccccc1	0	0	0
Cc1ccc(C(C(=O)NC(C)(C)C)N(CC2CCCO2)C(=O)c2csnn2)cc1 (centres undefined)	0	0	0
CCCN1CCc2c(sc(NC(=O)c3ccc(S(=O)(=O)N4CCN(C(=O)OCC)CC4)cc3)c2C(N)=O)C1	0	+	0
C/C=C(/C)C(=O)O[C@@H]1[C@H](OC(C)=O)c2c(ccc3ccc(=O)oc23)OC1(C)C	0	0	60.9
Cc1ccc(NC(=S)NC(=O)C2CCCC2)c(Br)c1	0	0	0
CC(C)N1CCc2c(sc(NC(=O)c3ccco3)c2C(N)=O)C1	0	+	0
COc1ccc(C2=NOC(C(=O)N(C)Cc3ccccc3)C2)cc1 (centres undefined)	0	0	0
O=C(NCCCN1CCCC1)C1CCC(=O)N1C1CCCCC1 (centres undefined)	0	0	0
CCc1cccc(NC(=O)CCS(=O)(=O)c2ccc(Br)cc2)c1	0	0	0
CC(C)(C)CNC(=O)c1cccc2c1C(=O)c1ccc(N3CCCC3)cc1S2(=O)=O	0	0	0
Cc1cc(NS(=O)(=O)c2ccc(NC(=O)COc3cc(C)c(Cl)c(C)c3)cc2)no1	0	0	0
Cc1nc(-c2cccc(Cl)c2)n[nH]1	0	0	0
O=C(NCCN1CCCCC1)c1cccc2c1C(=O)c1ccc(N3CCCC3)cc1S2(=O)=O	0	+	0
CCCCCN1CC(=O)N2C(C)c3[nH]c4ccccc4c3C[C@H]2C1=O (some centres undefined)	0	+	0
